# Source: PubChem (National Center for Advancing Translational Sciences (NCATS))
# Sampled rows, rich in hits. Any-hit rate of the full collection: about 5.7%.
# L3MBTL1 inh – qHTS Assay for the Inhibitors of L3MBTL1 | Potency, µM (doses to about 57.1 µM), without a hit: top-dose activity, negative = inhibition, most hits filed as inhibitors | 230,000 tested, 0.66% active | AlphaScreen L3MBTL1–H3K9me1 peptide binding | Lethal(3)malignant brain tumor-like protein 1 (Homo sapiens), Q9Y468; also: potency is read from the fitted curve at half-maximal effect; % is scaled to controls: 0 for no effect and ±100 for the full control effect; nearly all actives have a fitted effect of over 60% in size
#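 AlphaScreen assay: L3MBTL1 (50 nM final) was preincubated 30 min at room temperature with biotinylated H3(1-15)K9me1 peptide (75 nM final), then 30 min with library compounds; streptavidin donor and nickel chelate acceptor beads (10 ug/mL final) added, 30 min dark.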
# PI5P4Ka inh – qHTS for Inhibitors of phosphatidylinositol 5-phosphate 4-kinase (PI5P4K). Phosphatidylinositol 5-phosphate 4-kinase type-2 alpha (Homo sapiens), P48426. PI5P4Kalpha enzyme, ADP-Glo luminescence, 60 min; hits give low values. max response, %. 330,000 tested, 1.2% active; active = max response of -50% or lower; inconclusive = between -30% and -50%; inactive = -30% or higher; also: value at the top dose of about 77 µM; % is scaled to controls: 0 for no effect and ±100 for the full control effect
# Target sequence (P48426 whole entry, looked up): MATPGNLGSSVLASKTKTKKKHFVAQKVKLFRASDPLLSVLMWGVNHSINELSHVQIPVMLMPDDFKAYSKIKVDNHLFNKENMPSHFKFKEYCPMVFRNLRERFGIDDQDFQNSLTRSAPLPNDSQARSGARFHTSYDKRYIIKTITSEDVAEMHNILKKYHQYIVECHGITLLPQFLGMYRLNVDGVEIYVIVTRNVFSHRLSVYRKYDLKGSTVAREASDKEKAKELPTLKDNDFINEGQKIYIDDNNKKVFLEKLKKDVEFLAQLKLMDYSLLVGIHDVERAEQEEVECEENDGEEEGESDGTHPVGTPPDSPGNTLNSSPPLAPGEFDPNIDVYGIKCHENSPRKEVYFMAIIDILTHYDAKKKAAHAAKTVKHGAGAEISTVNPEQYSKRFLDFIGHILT
#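 PI5P4Kalpha ADP-Glo assay; 5 microM ATP final; 60 min RT reaction; HEPES pH 7.4/EGTA/CHAPS, 5% DMSO; controls lacking substrate or enzyme; luminescent end-point.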
# KDM4E inh – qHTS Assay for Inhibitors of Human Jumonji Domain Containing 2E (JMJD2E) | Lysine-specific demethylase 4E (Homo sapiens), B2RXH2 | JMJD2E catalytic domain, FDH-coupled NADH fluorescence (FDH is formaldehyde dehydrogenase) | Potency, µM (titrated, usually from 57.1 µM), for inactives: at the top dose activity change, negative = inhibition, usual class: inhibitors | 230,000 tested, 1.6% active | AID 2147, 2009; active = well fitted inhibition curve with a large enough effect, not every such curve was filed as active; inconclusive = small, poorly fitted or top-dose-only effect, or another doubt; inactive = no such curve, though single readings can be large or run the other way;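 also: potency is read from the fitted curve at half-maximal effect; 0% = wells with enzyme and -100% = buffer wells without enzyme; nearly all actives have a fitted effect of over 50% in size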
# Target sequence (B2RXH2 1-337 limits assumed): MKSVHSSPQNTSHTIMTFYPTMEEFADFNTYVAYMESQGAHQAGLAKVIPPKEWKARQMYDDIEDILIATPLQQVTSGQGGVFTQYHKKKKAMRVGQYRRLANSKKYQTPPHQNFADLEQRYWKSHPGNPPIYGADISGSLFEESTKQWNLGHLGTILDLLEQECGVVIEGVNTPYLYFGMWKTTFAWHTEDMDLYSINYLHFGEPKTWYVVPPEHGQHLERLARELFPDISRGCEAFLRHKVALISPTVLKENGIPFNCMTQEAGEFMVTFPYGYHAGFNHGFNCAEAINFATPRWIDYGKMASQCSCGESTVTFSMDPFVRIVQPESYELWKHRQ
# JMJD2A Tudor – qHTS Assay for Inhibitors of JMJD2A-Tudor Domain. AlphaScreen JMJD2A-Tudor / H3K4me3 peptide binding. Potency, µM (highest dose often 114 µM), without a hit: at the top dose activity change, negative = inhibition, usual class: inhibitors. 390,000 tested, 4.4% active; also: potency is read from the fitted curve at half-maximal effect; % is scaled to controls: 0 for no effect and ±100 for the full control effect; nearly all actives have a fitted effect of over 50% in size
# HP1b binding inh – HTS for Inhibitors of HP1-beta Chromodomain Interactions with Methylated Histone Tails; AlphaScreen HP1-beta / biotin-H3K9me3 peptide binding; Potency, µM (series often up to 114 µM), without a hit: top-dose activity change, negative = inhibition, actives largely listed as inhibitors; Chromobox protein homolog 1 (Homo sapiens), P83916; AID 540317, 2011; 390,000 tested, 0.56% active; also: potency is read from the fitted curve at half-maximal effect; nearly all actives have a fitted effect of over 70% in size
#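 HP1-beta protein (50 nM final) preincubated 30 min at room temperature with biotinylated H3(1-18)K9me3 peptide (50 nM) in PBS pH 7.4, 0.01% Tween-20, then compound added for 30 min. AlphaScreen streptavidin donor/nickel chelate acceptor beads (10 ug/mL final), 30 min dark, luminescence read.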
# BAZ2B inh – qHTS Assay for Inhibitors of BAZ2B; Bromodomain adjacent to zinc finger domain protein 2B (Homo sapiens), Q9UIF8; AlphaScreen BAZ2B-H3K14Ac peptide displacement; Potency, µM (doses to about 114 µM), for inactives: at the highest dose activity change, negative = inhibition, most hits filed as inhibitors; 360,000 tested, 4.4% active; AID 504333, 2011; also: potency is read from the fitted curve at half-maximal effect; % is scaled to controls: 0 for no effect and ±100 for the full control effect; nearly all actives have a fitted effect of over 60% in size
#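 AlphaScreen luminescence quantifies BAZ2B engagement of H3K14Ac peptide; the protein and biotinylated peptide are both at 50 nM final, buffer PBS pH 7.4 with 0.01% Tween-20, all steps at room temperature.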
# An asterisk follows results filed as active; ? = inconclusive; . = no result shown; [ ] = another dose, or the depositor's remark. Unless noted, calls follow the shape of the dose curve; as a rule, active = well fitted inhibition curve with a large enough effect; inconclusive = small, poorly fitted or top-dose-only effect; inactive = no such curve, though single readings can be large or run the other way.
SMILES,L3MBTL1 inh,PI5P4Ka inh,KDM4E inh,JMJD2A Tudor,HP1b binding inh,BAZ2B inh
COc1ccccc1CNCC(=O)Nc1ccc(N2CCOCC2)cc1,-2%,1,?,40µM*,8%,50µM*
CCOCc1cc(CN2CCN(c3cccc(Cl)c3)CC2)c(O)c2ncccc12,.,.,.,40µM*,23%,13µM*
O=C(COCc1cc(-c2ccc(F)cc2)on1)Nc1cccc(C(F)(F)F)c1,.,.,.,29%,53%,1%
COc1cc(/C=C2/NC(=O)N(Cc3ccccc3F)C2=O)cc(OC)c1O,.,1,?,-20%,33%,1%
CCOc1ccc2nc(N3CCCC(C(=O)Nc4ccc(Br)c(C)c4)C3)sc2c1 (stereo unspecified),.,.,.,-11%,5%,0%
O=C(CSC1=NS(=O)(=O)c2cc(Cl)ccc2N1)NCc1ccccc1,2%,5,.,-4%,23%,6%
COc1cc(/C=C2\SC(=S)N(NC(=O)c3cccnc3)C2=O)ccc1O,.,-23,-14%,-16%,-19%,45µM*
Cc1cccc(NC(=O)C(Cc2ccccc2)NS(=O)(=O)c2ccc3c(c2)c(=O)n(C)c(=O)n3C)c1 (stereo unspecified),.,.,.,-11%,12%,89µM*
CC1=NN(c2ccc(C(=O)O)c(N)c2)C(=O)C1,.,-2,?,50µM*,71µM*,40µM*
COc1ccc(C(=O)N(Cc2ccccc2)Cc2cccs2)c(O)c1,.,.,.,-34%,.,.
Cc1cccc(OCCCCCn2ccnc2)c1,-8%,-3,-3%,3.2µM*,?,50µM*
O=S(=O)(c1ccc(=S)[nH]c1)N1CCOCC1,2%,?,.,11µM*,-19%,-5%
COc1cc2c(c(O)c1OC)-c1c(cc(OC)c(OC)c1O)[C@@H](OC(=O)c1ccccc1)[C@@](C)(O)[C@@H](C)[C@@H]2OC(C)=O,.,.,11%,.,.,50µM*
Clc1ccccc1/C=N/N1CCN(Cc2ccccc2)CC1,-3%[2.29 µM],-2,.,56µM*,-28%,45µM*
CCOc1ccc(CNC(=O)c2cccc(NC(=O)C3=C(C)OCCS3)c2)cc1,.,-1,.,9%,27%,50µM*
Cc1cc(C)c(C)c(OCCOCCN2CCN(C)CC2)c1,-9%,2,2%,-21%,4%,?
COc1ccc(CN2CCC(N3CC(C)OC(C)C3)CC2)c(OC)c1OC (stereo unspecified),4%,-6,.,20µM*,?,?
CN(c1ccccc1)S(=O)(=O)c1cccc(C(=O)Nc2ncn[nH]2)c1,.,-4,0%,?,47%,?
Cc1ccc(CNC(=O)COCc2cc(-c3cccs3)on2)cc1,.,.,.,-10%,27%,1%
O=C(c1ccc(-c2ccc([N+](=O)[O-])cc2)o1)N1CCCCC1,-17%,-7,-15%,?,-9%,?
O=C(CSc1nc2c(oc3ccccc32)c(=O)[nH]1)Nc1cccc(Cl)c1,.,.,.,-12%,18%,-7%
O=C(N/N=C/c1ccccc1Cl)c1nc2ccc([N+](=O)[O-])cc2c(=O)[nH]1,4%,?,8%,25µM*,-16%,-17%
O=[N+]([O-])c1cc(Cl)ccc1Nc1ccccc1,28µM*,14,.,28µM*,18µM*,5µM*
CCc1cccc(C)c1NC(=O)CN1C(=O)c2ccccc2Sc2ncccc21,.,.,.,-15%,21%,-13%
COC(=O)C[C@@H]1CC[C@H](NS(=O)(=O)c2ccccc2F)[C@@H](CO)O1,.,11,.,.,.,.
SMILES,L3MBTL1 inh,PI5P4Ka inh,KDM4E inh,JMJD2A Tudor,HP1b binding inh,BAZ2B inh
O=C(Nc1cccc(C(=O)O)c1)/C(=C/c1cccc([N+](=O)[O-])c1)NC(=O)c1cccc(Br)c1,.,-1,.,-23%,21%,.
CCn1c(SCC(=O)Nc2ccc3c(c2)c2ccccc2n3CC)nnc1-c1ccco1,-3%,.,-3%,28µM*,16µM*,10%
O=C(O)/C=C/C(=O)Nc1ccc(Oc2ccc(NC(=O)/C=C/C(=O)O)cc2)cc1,25µM*,.,-2%,.,.,50µM*
O=C(CCC(=O)OCc1ccc(C(=O)Oc2ccc(Cl)cc2)cc1)Nc1ccccc1,-5%,6,?,-9%,32%,-10%
Cn1c(N)c(C(=O)Nc2ccc(-c3ccccc3)cc2)sc1=S,-29%,-5,6%,50µM*,?,50µM*
COc1ccc(/C=N/N2C(C)CCCC2C)cc1O (stereo unspecified),.,-8,.,2%,13%,9%
Cc1ccc(Cn2c(CNS(=O)(=O)c3c(C)cc(C)cc3C)nc3cccnc32)cc1,.,.,.,-32%,21%[57 µM],-14%
CC(C)=CCCC1(C)C=Cc2c(c(C)cc3c2[nH]c2cc(O)ccc23)O1 (stereo unspecified),.,41,-6%,45µM*,-40%,45µM*
Cc1ccc(-c2nc3ccccn3c2Nc2ccc3c(c2)OCO3)cc1,.,.,.,25µM*,?,18µM*
COc1ccc(C(=O)CSc2ccc(-c3ccccc3)nn2)cc1,11%,5,-6%,2%,38%,10%
Cc1ccc(OCC(=O)Nc2ccccc2C(=O)OCc2cc(=O)n3c(C)csc3n2)cc1,.,.,.,-13%,46%,?
COCC(=O)Nc1nc2n(n1)C(c1ccc(OC)cc1)CC(c1ccc(OC)cc1)N2 (stereo unspecified),.,.,?,-34%,14%,-36%
COc1ccc(/C=N/NC(=O)c2ccoc2C)cc1O,-10%,-11,-8%,-18%,-3%,-6%
CCCCNC(=S)NCc1ccc2[nH]c3c(c2c1)CCCC3,.,-7,-11%,40µM*,?,.
COc1ccccc1C(=O)NC(=O)COC(=O)c1cnccn1,.,-4,.,.,.,.
CCOC(=O)c1c(-c2ccccc2)csc1NC(=O)c1cc(-c2ccc(F)cc2)on1,.,.,.,1%,-15%,-10%
CCOc1ccc(CCNC(=O)c2ccc(Cl)c(S(=O)(=O)N3CCOCC3)c2)cc1OCC,-13%,-11,.,?,?,56µM*
Clc1ccccc1Nc1ncnc2c1nc1n2CCCCC1,.,.,.,-14%,43%,?
O=C(Nc1cccc(N2C(=O)C=CC2=O)c1)c1cccs1,28µM*,.,.,.,.,?
